# Laboratory results reported in PubChem BioAssay AID588689 (Southern Research Specialized Biocontainment Screening …, 2011).
# Values joined by “and” are separate entries in the source; they are usually repeats but may differ in a detail not shown here. Equal values may be shown once. The whole screen tested about 340,000 compounds, of which about 1,000 (0.29%) were called active. No stated cut-off is given here; in the data, inconclusive means inhibition above about 29% without an active follow-up result; inactive means below that. A selection follows. Measured potencies and affinities stand elsewhere.
# Molecular target: Genome polyprotein (Dengue virus type 2 (strain 16681-PDK53)) (UniProt P29991)
# Sequence (P29991 whole entry, looked up): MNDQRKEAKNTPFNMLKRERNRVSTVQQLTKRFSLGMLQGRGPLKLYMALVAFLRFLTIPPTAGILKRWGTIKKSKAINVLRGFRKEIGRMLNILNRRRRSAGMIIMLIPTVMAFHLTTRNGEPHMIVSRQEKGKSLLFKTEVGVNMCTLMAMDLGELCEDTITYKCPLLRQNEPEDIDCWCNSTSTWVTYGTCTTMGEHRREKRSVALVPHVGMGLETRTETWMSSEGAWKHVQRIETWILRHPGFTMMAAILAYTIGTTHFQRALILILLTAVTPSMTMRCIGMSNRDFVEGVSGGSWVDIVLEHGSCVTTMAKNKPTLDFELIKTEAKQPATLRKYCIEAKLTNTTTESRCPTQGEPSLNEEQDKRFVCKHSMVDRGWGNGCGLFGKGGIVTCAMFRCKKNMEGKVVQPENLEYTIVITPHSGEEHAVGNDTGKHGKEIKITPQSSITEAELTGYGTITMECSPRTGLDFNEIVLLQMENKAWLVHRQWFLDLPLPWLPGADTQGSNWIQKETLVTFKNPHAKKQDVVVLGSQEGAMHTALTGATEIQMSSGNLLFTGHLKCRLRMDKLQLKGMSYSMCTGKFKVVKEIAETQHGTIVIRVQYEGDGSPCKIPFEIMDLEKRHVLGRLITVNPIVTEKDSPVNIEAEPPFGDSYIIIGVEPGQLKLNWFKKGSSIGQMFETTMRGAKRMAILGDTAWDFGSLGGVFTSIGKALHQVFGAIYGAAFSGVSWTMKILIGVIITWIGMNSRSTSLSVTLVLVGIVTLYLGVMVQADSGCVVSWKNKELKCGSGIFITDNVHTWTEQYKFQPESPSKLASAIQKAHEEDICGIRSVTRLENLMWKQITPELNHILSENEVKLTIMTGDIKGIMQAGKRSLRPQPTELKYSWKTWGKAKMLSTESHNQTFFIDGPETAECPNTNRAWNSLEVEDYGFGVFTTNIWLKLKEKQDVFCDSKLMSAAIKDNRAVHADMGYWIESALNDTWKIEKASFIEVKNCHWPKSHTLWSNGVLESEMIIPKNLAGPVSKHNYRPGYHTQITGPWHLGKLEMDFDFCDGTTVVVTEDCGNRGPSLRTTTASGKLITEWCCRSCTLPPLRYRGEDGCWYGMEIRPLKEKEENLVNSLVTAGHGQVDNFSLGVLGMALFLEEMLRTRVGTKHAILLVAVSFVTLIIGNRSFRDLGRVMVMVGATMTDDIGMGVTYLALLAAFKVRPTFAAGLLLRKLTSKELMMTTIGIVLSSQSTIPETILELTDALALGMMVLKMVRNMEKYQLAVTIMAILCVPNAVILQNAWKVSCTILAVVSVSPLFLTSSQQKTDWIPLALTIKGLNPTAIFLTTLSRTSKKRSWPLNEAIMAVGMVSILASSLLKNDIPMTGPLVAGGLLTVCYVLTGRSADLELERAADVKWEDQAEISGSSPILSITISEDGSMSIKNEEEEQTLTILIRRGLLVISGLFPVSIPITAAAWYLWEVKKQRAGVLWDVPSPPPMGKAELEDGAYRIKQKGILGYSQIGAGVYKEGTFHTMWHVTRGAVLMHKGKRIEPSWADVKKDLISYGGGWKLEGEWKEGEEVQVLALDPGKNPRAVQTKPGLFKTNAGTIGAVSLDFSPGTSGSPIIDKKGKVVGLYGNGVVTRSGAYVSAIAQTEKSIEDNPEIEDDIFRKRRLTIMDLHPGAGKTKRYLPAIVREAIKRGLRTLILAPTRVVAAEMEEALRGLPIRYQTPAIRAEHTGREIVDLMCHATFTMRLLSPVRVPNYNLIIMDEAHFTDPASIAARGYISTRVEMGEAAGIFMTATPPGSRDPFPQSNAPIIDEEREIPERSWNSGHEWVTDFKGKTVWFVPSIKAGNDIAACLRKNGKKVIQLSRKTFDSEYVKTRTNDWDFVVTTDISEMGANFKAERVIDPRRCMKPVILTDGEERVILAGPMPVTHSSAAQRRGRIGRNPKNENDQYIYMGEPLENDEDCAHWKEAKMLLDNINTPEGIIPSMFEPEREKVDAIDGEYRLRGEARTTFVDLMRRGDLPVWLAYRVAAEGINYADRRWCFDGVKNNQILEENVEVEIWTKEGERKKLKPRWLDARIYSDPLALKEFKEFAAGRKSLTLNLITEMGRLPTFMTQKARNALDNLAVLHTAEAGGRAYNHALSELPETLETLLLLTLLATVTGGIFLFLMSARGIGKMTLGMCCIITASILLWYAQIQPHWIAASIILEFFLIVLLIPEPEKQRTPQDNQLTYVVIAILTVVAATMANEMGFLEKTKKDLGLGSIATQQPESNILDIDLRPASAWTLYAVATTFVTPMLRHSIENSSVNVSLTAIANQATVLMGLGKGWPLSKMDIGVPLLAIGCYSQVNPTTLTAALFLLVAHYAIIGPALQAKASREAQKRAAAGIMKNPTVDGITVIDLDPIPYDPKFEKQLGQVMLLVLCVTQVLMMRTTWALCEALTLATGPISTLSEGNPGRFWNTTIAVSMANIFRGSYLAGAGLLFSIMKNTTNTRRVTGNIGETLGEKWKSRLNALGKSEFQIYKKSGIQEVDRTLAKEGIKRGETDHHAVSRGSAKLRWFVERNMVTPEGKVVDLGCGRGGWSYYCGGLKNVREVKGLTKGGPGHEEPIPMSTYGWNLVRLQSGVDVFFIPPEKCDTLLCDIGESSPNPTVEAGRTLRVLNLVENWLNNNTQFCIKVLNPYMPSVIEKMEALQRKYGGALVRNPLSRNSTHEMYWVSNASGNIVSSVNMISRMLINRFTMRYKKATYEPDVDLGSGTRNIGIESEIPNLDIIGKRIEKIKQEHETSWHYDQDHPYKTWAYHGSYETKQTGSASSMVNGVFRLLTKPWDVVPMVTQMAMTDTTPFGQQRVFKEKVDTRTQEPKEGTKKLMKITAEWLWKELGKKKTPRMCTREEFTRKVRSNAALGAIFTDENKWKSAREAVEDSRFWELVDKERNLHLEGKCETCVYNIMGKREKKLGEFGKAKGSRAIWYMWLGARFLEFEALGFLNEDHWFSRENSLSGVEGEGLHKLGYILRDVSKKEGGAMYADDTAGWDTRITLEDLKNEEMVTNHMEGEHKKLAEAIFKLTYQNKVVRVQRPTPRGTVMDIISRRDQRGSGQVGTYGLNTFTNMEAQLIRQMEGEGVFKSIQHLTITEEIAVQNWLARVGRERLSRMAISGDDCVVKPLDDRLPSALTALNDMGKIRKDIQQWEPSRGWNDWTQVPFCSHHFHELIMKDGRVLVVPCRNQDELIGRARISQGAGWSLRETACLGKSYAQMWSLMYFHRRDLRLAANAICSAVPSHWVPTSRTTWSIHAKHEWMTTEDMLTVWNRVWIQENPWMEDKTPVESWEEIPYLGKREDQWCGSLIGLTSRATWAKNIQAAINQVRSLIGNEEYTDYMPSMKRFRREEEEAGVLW
# Experiment: flavivirus cap methylation enzyme inhibition – biochemical, confirmation dose response, primary screen (AID 588689)
# Details: Dengue-2 NS5 methyltransferase capping enzyme assay, at 25 µM, stronger effect = higher value
# [1] = measured here: pilot screen replicate inhibition
Compound,inhibition,inhibition [1] [%]
CN(C)c1ccc(C=c2c3ccccc3n3c2cc(-c2ccccc2)[n+]3C)cc1,16.6% (inactive),
COc1cc(C=c2c3ccccc3n3c2cc(-c2ccccc2)[n+]3C)cc(OC)c1OC,-32.8% (inactive),
C[n+]1c(-c2ccccc2)cc2c(=Cc3ccccc3)c3ccccc3n21,-8.87% (inactive),
CN(C)c1ccc(C=c2c3cc(O)ccc3n3c2cc(-c2ccccc2)[n+]3C)cc1,27.4% (inactive),
C=CCn1c(SCC#N)nc2ccccc2c1=O,0.54% (inactive),
Cc1ccc(NC(=O)C(C)Sc2nnc(C)n2C)cc1 (stereo unspecified),-10.5% (inactive),-8.82
Oc1ccc(N=Nc2ccc3ccccc3c2)cc1,-0.57% (inactive),
Nc1ccc(N=Nc2ccc(O)cc2)c(N)n1,-2.31% (inactive),
COc1ccc(NC(=O)C2CCCN(S(=O)(=O)c3ccc4[nH]c(=O)ccc4c3)C2)cc1OC (stereo unspecified),-7.99% (inactive),
CCN(CC)CCN(Cc1cc2cc3c(cc2[nH]c1=O)OCO3)C(=S)NCCCOC,-4.77% (inactive),
Cc1[nH]c2ccccc2c1C1C(c2ccccc2)=NN=C(C(C)C)N1O (stereo unspecified),-11.8% (inactive),
CCCN(CCC)S(=O)(=O)c1cccc(-c2csc(C)n2)c1,-5.33% (inactive),
COc1cccc(CN(C)C(=O)C2CSC3(C)CCC(=O)N23)c1OC (stereo unspecified),-4.42% (inactive),
COc1cc(/C=C2/NC(=O)N(Cc3ccccc3F)C2=O)cc(OC)c1O,1.47% (inactive),
COc1cc(/C=C2/NC(=O)N(Cc3ccccc3F)C2=O)ccc1Oc1ccc([N+](=O)[O-])cn1,-0.72% (inactive),
COc1ccc(Cl)cc1-c1nc(SCC(=O)N(C)C)n[nH]1,-2.97% (inactive),
Cc1nc2sc(C(c3ccco3)N3CCc4ccccc4C3)c(O)n2n1 (stereo unspecified),-4.07% (inactive),
CCCCNC(=O)c1onc(CSc2ccccc2C)c1C(=O)O,7.73% (inactive),
CCCCNC(=O)c1onc(CSc2ccccc2CC)c1C(=O)O,6.29% (inactive),
Cc1cccc(NC(=O)N(Cc2nc3ccccc3c(=O)[nH]2)C2CCCC2)c1,-1.56% (inactive),
CCOc1ccc(Br)cc1S(=O)(=O)Nc1cccc(S(=O)(=O)Nc2ccccc2C(=O)O)c1,11.4% (inactive),
O=C(O)c1cccc(-n2sc3ccccc3c2=O)c1,-2.4% (inactive),

Compound,inhibition,inhibition [1] [%]
CN(C)S(=O)(=O)c1cccc(-n2sc3ccccc3c2=O)c1,-48.9% (inactive),
Cc1ccc(S(=O)(=O)Nc2cccc(S(=O)(=O)Nc3ccccc3C(=O)O)c2)c(C)c1,17.5% (inactive),
CN(CCOc1ccccc1)C(=O)c1cc(S(=O)(=O)N2CCOCC2)ccc1Cl,-7.25% (inactive),
NS(=O)(=O)c1ccc(NC(=O)Cc2cccs2)cc1,0% (inactive),
O=c1[nH]c2cc([N+](=O)[O-])cc(Cl)c2c2ccccc12,5.75% (inactive),
CNC(=O)CN1C(=O)NC2(CCc3ccccc3C2)C1=O (stereo unspecified),0.74% (inactive),
COCC(C)n1c(SCC(=O)NC(=O)Cc2ccccc2)nc2ccccc2c1=O (stereo unspecified),1.46% (inactive),
CSc1nsc(SCC(=O)Nc2ccc(Cl)c(C(=O)O)c2)n1,8.31% (inactive),
O=C(CSc1n[nH]c(-c2ccncc2)n1)Nc1ccc(Cl)c(C(=O)O)c1,0.89% (inactive),
O=C(Cn1cnc([N+](=O)[O-])n1)N/N=C/c1cc(Cl)ccc1O,-13.5% (inactive),
NS(=O)(=O)c1ccc(NS(=O)(=O)c2ccc(NC(=O)C3CC3)cc2)cc1,15.1% (inactive),
Cc1csc(SCC(=O)Nc2ccc(F)cc2Cl)n1,-8.4% (inactive),
O=C(Nc1ncccc1Cl)C(Sc1ccccc1)c1ccccc1 (stereo unspecified),-1.88% (inactive),-5.46
CNC(=O)Oc1ccc2c(c1)[C@]1(C)CCN(C)C1N2C (stereo partly specified),0% (inactive),
CNC(=O)Oc1ccc2c(c1)[C@]1(C)CCN(C)[C@@H]1N2C,-1.49% (inactive) and -0.75% (inactive),
O=C(Nc1ccc(Cl)cc1)Nc1ccc2c(c1)N1CCN=C1S2,-47.1% (inactive),
COC(=O)c1ccccc1NC(=O)CSc1nccn1C,0.56% (inactive),
COc1cc(-c2ccc3sc(-c4ccsc4)c(C#CCO)c3c2)cc(OC)c1OC,3.31% (inactive),
Cc1ccc(C2=C(O)c3ccccc3C(=O)C2=O)cc1,10.5% (inactive),
Cc1ccc(C2=C(O)C(=O)C(c3ccc(C)cc3)=C(O)C2=O)cc1,2.31% (inactive),
COc1ccc([N+](=O)[O-])cc1-c1[nH]c(-c2ccc(C(=O)O)cc2)nc1-c1ccccc1,-2.87% (inactive),
CC(=O)Nc1ccc(S(=O)(=O)Nc2c(C)nn(-c3ccccc3)c2C)cc1,-3.38% (inactive),

Compound,inhibition,inhibition [1] [%]
COc1cc(NCc2ccccc2O)c2ncccc2c1,-1.29% (inactive),
COc1cc(NC(=O)C2CCCCC2)c2ncccc2c1,-4.93% (inactive),
CCN(CCCNC(=O)CNC(=O)c1nn(-c2ccc(OC)cc2OC)c(=O)c2ccccc12)c1cccc(C)c1,-2.2% (inactive),
Cc1cccc(-n2ccnc2SCC(=O)Nc2cc(C)on2)c1,-6.93% (inactive),
COc1ccc2[nH]c3c(c2c1)CCN1C(=O)C(CC(=O)NC(C)(C)C)C[C@H](C(=O)N(C(C)C)C(C)C)[C@@]31C (stereo partly specified),-6.62% (inactive),-4.89
Cc1cc(C)nc(SCC(=O)Nc2ccc(S(=O)(=O)Nc3cc(C)on3)cc2)n1,-0.67% (inactive),
Cc1cc(NS(=O)(=O)c2ccc(NC(=O)CSc3nc4sc(C(=O)O)c(C)c4c(=O)[nH]3)cc2)no1,1.64% (inactive),
O=C1C(=O)N(C/C=C/c2ccccc2)c2ccccc21,-12.9% (inactive),
N#CCCn1cc(/C=C2\NC(=S)N(c3ccccc3)C2=O)c(-c2ccc(F)cc2)n1,-8.84% (inactive),
CC1(C)CC(=O)C(=Cc2cn(-c3ccccc3)nc2-c2ccc(Cl)cc2)C(=O)C1,-1.09% (inactive),
N#CCCn1cc(/C=N/O)c(-c2ccc(F)cc2)n1,-2.03% (inactive),
CC1(C)CC(=O)C(=Cc2cn(-c3ccccc3)nc2-c2ccccc2)C(=O)C1,27.8% (inactive),
CC1=NN(c2ccccc2)C(=O)/C1=C\c1cn(CCC#N)nc1-c1ccc(Cl)cc1,5.39% (inactive),
CC1=NNC(=O)/C1=C\c1cn(-c2ccccc2)nc1-c1ccccc1,10.9% (inactive),
Cc1ccc(NC(=O)c2cc(-c3cc(Cl)ccc3O)n[nH]2)cc1C,-6.12% (inactive),
COc1cccc(N2CCN(C(=O)CNC(=O)c3sc4ccccc4c3Cl)CC2)c1,-1.29% (inactive),
O=C1CN(C(=O)COC(=O)c2ccccc2NCc2ccco2)c2ccccc2N1,-4.76% (inactive),
CCOC(=O)c1c(C)[nH]c(C(=O)OCC(=O)N(CC(C)C)C2CCS(=O)(=O)C2)c1C (stereo unspecified),4.1% (inactive),
Cc1c(N(C)C(=O)c2ccccc2F)c(=O)n(-c2ccccc2)n1C,2.15% (inactive),
COc1cccc(C(NC(=O)c2ccccc2F)NC(=O)c2ccccc2F)c1,-5.64% (inactive),
CC(=NCCCNC1CCCCC1)C1=C(O)CC(C)(C)CC1=O,10.2% (inactive),
O=C(NC1CCCc2ccccc21)C1CCN(c2c3c(nc4ncnn24)CCC3)CC1 (stereo unspecified),-6.95% (inactive),

Compound,inhibition,inhibition [1] [%]
O=C(O)C(Cc1ccccc1)N1C(=O)c2ccccc2C1=O (stereo unspecified),-1.57% (inactive),
O=C(O)C(Cc1ccc(O)cc1)N1C(=O)c2c(Cl)c(Cl)c(Cl)c(Cl)c2C1=O (stereo unspecified),16.9% (inactive),
O=C(O)C(Cc1ccccc1)N1C(=O)CCC1=O (stereo unspecified),-3.06% (inactive),
O=C(O)C(Cc1ccccc1)N1C(=O)c2cccc3cccc(c23)C1=O (stereo unspecified),-2.21% (inactive),
Cc1cccc(C)c1NC(=O)C(c1ccc([N+](=O)[O-])cc1)N1CCCCC1 (stereo unspecified),-3.23% (inactive),
Cc1onc(-c2ccccc2Cl)c1C(=O)Nc1ccc(-c2nnc3n2CCCCC3)cc1,9.09% (inactive),
O=C(CNC(=O)c1cccs1)Nc1ccncc1,1.47% (inactive),
Cc1cc(C(C)(C)C)oc1C(=O)N(CC(=O)NC1CCCC1)c1cccc(C(F)(F)F)c1,-5.56% (inactive),
CCOC(=O)c1[nH]c2ccccc2c1NC(C)=O,1.39% (inactive),
Cc1[nH][nH]c(=O)c1C(c1cc(Br)ccc1O)c1c(C)[nH][nH]c1=O,0% (inactive),
O=C(CC(c1ccccc1)c1cc(Br)ccc1O)N1CCCC1 (stereo unspecified),-0.78% (inactive),
CCc1c(C(=O)O)[nH]c2ccc(Br)cc12,7.42% (inactive),
CCOc1ccccc1NC(=O)CSCC(=O)Nc1ccccc1,0% (inactive),
CCOC(=O)N1CCN(CC(O)COCC2=CCC3CC2C3(C)C)CC1 (stereo unspecified),6.09% (inactive),
C[C@@H](C(=O)Nc1ccc2ccccc2c1)[C@H]1C[C@]1(C)[C@H](NC(=O)OCc1ccccc1)c1ccccc1,4.76% (inactive),
CCOC(=O)N1CCN(S(=O)(=O)N2CCCC(C(=O)NCc3ccccc3Cl)C2)CC1 (stereo unspecified),-6.21% (inactive),
CC(NC(=O)C1CCC1)c1ccc(Cl)cc1 (stereo unspecified),-3.24% (inactive),
COCc1cc(C)nc(N/N=C/c2ccc(-c3ccc(Cl)cc3[N+](=O)[O-])o2)c1C#N,0.9% (inactive),
O=C1C2C3C=CC(C4CC34)C2C(=O)N1/N=C/c1ccc(-c2ccc(Cl)cc2[N+](=O)[O-])o1 (stereo unspecified),0% (inactive),
Cc1ccc(-c2ccc(/C=N/N3C(=O)C4C5C=CC(C6CC56)C4C3=O)o2)c([N+](=O)[O-])c1 (stereo unspecified),-2.05% (inactive),
Cc1ccc(-c2ccc(/C=N/N3C(=O)C4C5C=CC(CC5)C4C3=O)o2)c([N+](=O)[O-])c1 (stereo unspecified),4.83% (inactive),
Cc1nc2ccccn2c1C(=O)N/N=C/c1ccccc1Cl,0.65% (inactive),
